Molecules are shown by their SMILES. Results filed as inconclusive are left out. Activity calls are given as the source filed them. Unless noted, calls come from the whole dose curve; as a rule, active = well fitted curve in the direction sought with a large enough effect in the repeat runs; inconclusive = weak or mixed curves; inactive = no such curve, though single readings can be large; an effect the other way counts as inactive or inconclusive.

The results in this text go back to PubChem BioAssay (Tox21).

A short description of assay [1]: A CellTox Green Cytotoxicity Assay to monitor cytotoxicity in HEK293 cells - 32 hour (AID 1224881). Note: nearly all actives have a fitted effect of over 40% in size. Note: potency is the fitted concentration of half-maximal effect. The method, boiled down:
(§1)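 Cells (HEK293, 600/well) and dye reagent are dispensed together. After 5 h at 37 C, 23 nL compound is pinned in. Plates stay at 37 C for 40 h with fluorescence read at 0h, 8h, 16h, 24h, 32h and 40h.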

Assay [2] is described as follows: A CellTox Green Cytotoxicity Assay to monitor cytotoxicity in HepG2 cells - 0 hour (AID 1224882). Note: nearly all actives have a fitted effect of over 35% in size. The method, boiled down: (§2)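 Cells and non-lytic dye reagent are dispensed together (600 HepG2 cells/well) and incubated 5 h before DMSO compound transfer. Kinetic fluorescence is then recorded in the same wells during 40 h at 37 C.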
Assay [3] in a line: A CellTox Green Cytotoxicity Assay to monitor cytotoxicity in HepG2 cells - 32 hour (AID 1224883). Note: nearly all actives have a fitted effect of over 50% in size. Note: potency is the fitted concentration of half-maximal effect. The method, boiled down: as §2
A short description of assay [4]: qHTS RealTime-Glo MT Cell Viability Assay in HEK293 cells - 24 hour (AID 1224886). Note: nearly all actives have a fitted effect of over 50% in size. Note: potency is the fitted concentration of half-maximal effect. The method, boiled down: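 Reads taken at 0, 8, 16, 24, 32 and 40 h from the same wells. HEK293 cells (600/well) carried RealTime-Glo reagents from seeding, with compound added after a 5 h settle at 37 C.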
On the technique in general: Quantitative high-throughput screening tests each substance at several concentrations.

Assay [5] is described as follows: qHTS RealTime-Glo MT Cell Viability Assay in HEK293 cells - 8 hour (AID 1224887). Note: nearly all actives have a fitted effect of over 50% in size. Note: potency is the fitted concentration of half-maximal effect. Put shortly: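 Real-time viability in HEK293: signal arises when living cells convert a prosubstrate for NanoLuc in the medium, so luminescence tracks viable cell number. Compound (23 nL, DMSO) added 5 h post-seeding; kinetic reads at 0–40 h, 37 C.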
Assay [6] in a line: A CellTox Green Cytotoxicity Assay to monitor cytotoxicity in HEK293 cells - 16 hour (AID 1224888). Note: nearly all actives have a fitted effect of over 35% in size. The method, boiled down: as §1
Assay [7] in a line: qHTS RealTime-Glo MT Cell Viability Assay in HepG2 cells - 0 hour (AID 1224889). Note: nearly all actives have a fitted effect of over 50% in size. The method, boiled down:
(§3)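 HepG2 suspension premixed with RealTime-Glo reagents is plated at 600 cells per well and left 5 h at 37 C/5% CO2. Compounds in DMSO then go in, and bioluminescence reflecting viable cell number is recorded over 40 h.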

A short description of assay [8]: A CellTox Green Cytotoxicity Assay to monitor cytotoxicity in HepG2 cells - 8 hour (AID 1224890). Note: nearly all actives have a fitted effect of over 45% in size. Note: potency is the fitted concentration of half-maximal effect. Put shortly: as §2
Assay [9] can be described thus: qHTS assay to identify small molecule antagonists of the estrogen receptor alpha (ER-alpha) signaling pathway using the BG1 cell line in the presence of 0.1 nM 17-beta-estradiol - cell viability counter screen (AID 1259241). Note: nearly all actives have a fitted effect of over 40% in size. The method, boiled down:
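Cells were plated and left 24 hr, compounds in DMSO were pinned in, 17beta-estradiol was added to 0.1 nM final, and after 22 hr CellTiter-Fluor reagent was added for 30 min before fluorescence was read.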

The nature of assay [10]: qHTS assay to identify small molecule antagonists of the androgen receptor (AR) signaling pathway using the MDA cell line in the presence of 0.5 nM R1881 - cell viability counter screen (AID 1259242). Note: nearly all actives have a fitted effect of over 45% in size. Put shortly: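 Steps: plate MDA-kb2 cells, rest 5 hr at 37C without CO2; pin in compounds in DMSO; add R1881 to 0.5 nM final; incubate 16 hr; add CellTiter-Fluor, 30 min; read fluorescence.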

For assay [11], the target named is Estrogen receptor (Homo sapiens) (UniProt P03372). The assay is described as follows: qHTS assay to identify small molecule antagonists of the estrogen receptor alpha (ER-alpha) signaling pathway using the BG1 cell line in the presence of 0.1 nM 17-beta-estradiol (AID 1259244). Note: nearly all actives have a fitted effect of over 50% in size. Note: potency is the fitted concentration of half-maximal effect. The method, boiled down: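 Antagonist mode: compounds in DMSO are pinned onto VM7Luc4E2 reporter cells, 0.1 nM final 17beta-estradiol is added, and after 22 h at 37C luciferase luminescence is measured with ONE-Glo.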

Assay [12] in a line: qHTS assay to identify small molecule HDAC inhibitors (AID 1259364).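 Note: wild-type HCT-116 cells with endogenous class I/II HDAC activity; top concentration of the series differs between compounds; nearly all actives have a fitted effect of over 45% in size.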 Put shortly: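 Cells (HCT-116, wild type) are seeded at 1,500 per well, incubated overnight, treated with compound in DMSO for 2 hr, then developed with HDAC-Glo I/II reagent for 30 min at room temperature.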
Assay [13] in a line: qHTS assay to identify small molecule HDAC inhibitors - cell viability counter screen (AID 1259365). The method, boiled down:
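Counter screen in wild-type HCT-116 cells: compounds dissolved in DMSO are pin-transferred onto overnight-plated cells and left 2hr at 37C. ATP-based CellTiter-Glo luminescence then measures viable cells.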

Assay [14] can be described thus: qHTS assay to identify small molecule agonists of the sonic hedgehog signaling (Shh) pathway - cell viability counter screen (AID 1259366). Note: nearly all actives have a fitted effect of over 50% in size. Note: potency is the fitted concentration of half-maximal effect. The method, boiled down: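 Cells are plated at 2,000 per well and left 4hr at 37C, 5% CO2 before compound addition. After 23hr of treatment, CellTiter-Fluor reagent is added for 1hr at 37C and fluorescence is measured.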
Assay [15] can be described thus: qHTS assay to identify small molecule antagonists of the sonic hedgehog signaling (Shh) pathway - cell viability counter screen (AID 1259367). Note: nearly all actives have a fitted effect of over 55% in size. Note: potency is the fitted concentration of half-maximal effect. Put shortly: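 CellTiter-Fluor signal in conditioned medium-stimulated 3T3 Gli1-Luc cells, 23 hr compound exposure, 37C.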
Assay [16] can be described thus: qHTS assay to identify small molecule agonists of the sonic hedgehog signaling (Shh) pathway (AID 1259368; calls by dose curve;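 note: NIH/3T3-derived 3T3Gli1-Luc cells carrying a stable Gli1-driven firefly luciferase reporter; series mostly up to about 92 µM; nearly all actives have a fitted effect of over 15% in size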). Put shortly: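 Cells of a mouse NIH/3T3 clone stably expressing luciferase under the Gli1 transcriptional response element are exposed to test chemicals for 24 hr at 37 C. Pathway activation is detected as a rise in luminescence.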
The nature of assay [17]: A CellTox Green Cytotoxicity Assay to monitor cytotoxicity in HEK293 cells - 8 hour (AID 1224884). Note: nearly all actives have a fitted effect of over 35% in size. Put shortly: as §1
A short description of assay [18]: qHTS RealTime-Glo MT Cell Viability Assay in HepG2 cells - 16 hour (AID 1224885). Note: nearly all actives have a fitted effect of over 50% in size. Note: potency is the fitted concentration of half-maximal effect. Put shortly:
as §3

Assay [19] can be described thus: qHTS assay to identify small molecule phospholipidosis (PLD) inducers (AID 1259344; active = well fitted curve in the direction sought with a large enough effect; an effect the other way counts as inactive or inconclusive). Put shortly: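 Accumulated phospholipid, stained red by LipidTOX during 24 h compound treatment of HepG2 cells at 37 C, is quantified from images as pit number and intensity, normalised per cell using Hoechst-stained nuclei.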
In assay [20] the target is Androgen receptor (Homo sapiens) (UniProt P10275). The assay can be described thus: qHTS assay to identify small molecule antagonists of the androgen receptor (AR) signaling pathway using the MDA cell line in the presence of 0.5 nM R1881 (AID 1259243). Note: nearly all actives have a fitted effect of over 50% in size. Put shortly:
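Stably transfected MDA-kb2 cells express luciferase from an MMTV promoter bearing both AR and GR response elements. Compounds plus 0.5 nM R1881 (final) were incubated 16 hr at 37C without CO2, then luminescence measured.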

Estrogen receptor (Homo sapiens), sequence (P03372 whole entry, looked up): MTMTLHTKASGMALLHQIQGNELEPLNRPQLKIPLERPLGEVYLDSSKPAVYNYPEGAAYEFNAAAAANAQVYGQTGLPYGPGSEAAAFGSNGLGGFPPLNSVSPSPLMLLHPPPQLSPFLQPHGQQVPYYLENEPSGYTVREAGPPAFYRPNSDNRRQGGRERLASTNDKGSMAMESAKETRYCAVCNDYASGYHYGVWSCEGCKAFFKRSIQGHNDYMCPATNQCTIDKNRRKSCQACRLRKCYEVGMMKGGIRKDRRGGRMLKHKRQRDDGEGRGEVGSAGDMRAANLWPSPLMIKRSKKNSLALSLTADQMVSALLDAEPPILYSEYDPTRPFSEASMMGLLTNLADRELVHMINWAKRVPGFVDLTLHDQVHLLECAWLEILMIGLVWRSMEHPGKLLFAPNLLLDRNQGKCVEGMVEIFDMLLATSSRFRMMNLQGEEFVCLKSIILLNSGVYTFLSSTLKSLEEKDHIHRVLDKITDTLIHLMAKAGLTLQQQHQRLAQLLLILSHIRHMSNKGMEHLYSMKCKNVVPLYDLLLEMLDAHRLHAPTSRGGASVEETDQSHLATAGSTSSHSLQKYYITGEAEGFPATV
Androgen receptor (Homo sapiens), sequence (P10275 whole entry, looked up): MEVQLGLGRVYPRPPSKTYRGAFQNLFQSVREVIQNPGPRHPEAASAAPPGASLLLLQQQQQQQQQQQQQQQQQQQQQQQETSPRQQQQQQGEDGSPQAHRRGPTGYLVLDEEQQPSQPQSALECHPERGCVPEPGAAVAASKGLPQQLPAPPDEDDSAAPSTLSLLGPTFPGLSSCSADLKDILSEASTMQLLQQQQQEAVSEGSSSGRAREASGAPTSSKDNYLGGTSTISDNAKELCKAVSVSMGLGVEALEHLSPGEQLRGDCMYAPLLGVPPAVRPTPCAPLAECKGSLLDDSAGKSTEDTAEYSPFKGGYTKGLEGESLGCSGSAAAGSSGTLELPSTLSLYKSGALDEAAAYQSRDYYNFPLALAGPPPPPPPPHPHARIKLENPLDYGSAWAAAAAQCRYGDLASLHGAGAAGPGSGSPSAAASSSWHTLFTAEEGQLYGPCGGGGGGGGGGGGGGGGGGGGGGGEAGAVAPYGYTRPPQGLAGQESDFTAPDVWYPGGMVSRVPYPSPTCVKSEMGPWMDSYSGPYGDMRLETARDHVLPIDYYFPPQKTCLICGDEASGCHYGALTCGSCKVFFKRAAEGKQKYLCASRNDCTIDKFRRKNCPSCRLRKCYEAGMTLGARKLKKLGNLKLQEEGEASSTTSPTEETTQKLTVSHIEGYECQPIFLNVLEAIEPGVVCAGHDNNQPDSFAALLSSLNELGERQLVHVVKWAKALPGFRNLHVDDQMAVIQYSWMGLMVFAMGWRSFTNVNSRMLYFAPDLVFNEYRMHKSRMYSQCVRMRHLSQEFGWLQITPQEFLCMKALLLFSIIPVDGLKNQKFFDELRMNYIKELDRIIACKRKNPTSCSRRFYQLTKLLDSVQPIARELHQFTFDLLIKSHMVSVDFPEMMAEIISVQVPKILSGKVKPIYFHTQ

As for `CC(C)CP(=S)(S)CC(C)C`, the Potency entry in assay [1], in assay [3], in [4], in assay [5], in assay [6] and in [7] was “inactive” in each case. For the same molecule, the Potency result in assay [8], in assay [11], in assay [12], in assay [14] and in [15] was “inactive” each time. The call in assay [2], in [9], in assay [10], in [13] and in assay [16] was inactive.
Consider `CC(=O)Nc1cc([As](=O)(O)O)ccc1O`, for which the Potency entry in [1], in assay [3], in assay [17], in [18], in assay [4] and in [5] was “inactive” each time. Moreover, the Potency entry in assay [6], in [7], in assay [8], in assay [11], in assay [12] and in assay [14] was “inactive” in each case. Besides, the Potency result in assay [15] was “inactive”. In addition, the outcome in assay [9], in assay [10], in assay [19], in [13] and in assay [16] was inactive.
With `Nc1cnn(-c2ccccc2)c(=O)c1Cl`, the Potency result in assay [1], in assay [3], in [17], in [18], in [4] and in assay [5] was “inactive” in each case. For the same molecule, the Potency entry in assay [6], in assay [7], in assay [8], in [11], in assay [12] and in assay [14] was “inactive” throughout. For the same molecule, the Potency entry in assay [15] is “inactive”. The outcome in [9], in assay [10], in assay [13] and in [16] was inactive.
On to `C[C@]12CC[C@H]3[C@@H](CCC4=CC(=O)CC[C@@]43C)[C@@H]1CC[C@@H]2C(=O)O`, for which the Potency result in [1], in assay [3], in assay [17], in assay [18], in assay [4] and in assay [5] was “inactive” in each case. Besides, the Potency result in assay [6], in [7], in assay [8], in assay [20], in assay [11] and in [12] was “inactive” in each case. The Potency entry in assay [14] and in assay [15] was “inactive” in each case. In addition, the result in assay [9], in assay [10], in [13] and in [16] was inactive.
Consider `C[N+](C)=CCl`, for which the Potency result in assay [1], in assay [3], in assay [17], in assay [18], in assay [4] and in assay [5] was “inactive” in each case. In addition, the Potency result in [6], in [7], in assay [8], in assay [11], in [12] and in [14] was “inactive” throughout. Further, the Potency result in [15] was “inactive”. Moreover, the result in [9], in assay [10], in assay [13] and in assay [16] was inactive.
For `CC(COc1ccc(Oc2ccccc2)cc1)Oc1ccccn1` (centres undefined), the Potency entry in assay [1], in assay [3], in assay [18], in [6], in [7] and in [8] was “inactive” throughout. In addition, the Potency result in [20], in [14] and in assay [15] was “inactive” in each case. Moreover, the call in [2], in assay [9], in assay [10], in assay [13] and in assay [16] was inactive.
As for `Fc1ccc(C2(Cn3cncn3)OC2c2ccccc2Cl)cc1` (centres undefined), the Potency result in [1], in [17], in assay [18], in assay [6], in assay [7] and in assay [8] was “inactive” throughout. For the same molecule, the Potency result in [12], in assay [14] and in assay [15] was “inactive” throughout. Besides, the molecule was classed as inactive in [2], in assay [9], in assay [10], in assay [13] and in assay [16]. Further, in assay [4], the Potency is 43.6 µM (active).
`N#CC(CCc1ccc(Cl)cc1)(Cn1cncn1)c1ccccc1` (centres undefined): the Potency in assay [1] was 54.9 µM (active); in assay [3], 21.9 µM (active); in [18], 27.5 µM (active); in assay [5], 21.9 µM (active); in [8], 34.7 µM (active); in assay [11] it was 27.3 µM (active). Further, the Potency was 48.6 µM (active) in [14] and 27.3 µM (active) in [15]. Moreover, the outcome in [2], in assay [13] and in assay [16] was inactive. Moreover, in assay [12], the Potency entry is “inactive”.
Regarding `O=C(NCO)NCO`, the Potency result in assay [1], in assay [3], in assay [17], in assay [18], in [4] and in assay [5] was “inactive” each time. For the same molecule, the Potency entry in assay [6], in assay [7], in assay [8], in assay [11], in [12] and in assay [14] was “inactive” in each case. Moreover, the Potency result in [15] is “inactive”. Also, the outcome in assay [9], in assay [10], in assay [13] and in assay [16] was inactive.
